Assay results taken from the supplement of paper PMC6555819.

Legend:
Test in all cases: PBM binding z-score (relative to random genomic background probes); higher = stronger binding; sequences stand for … in GC…GCGATTGACAGCGTAGAATGAAGG
[1] = test system: RARb homodimer (NR concentration 270 nM)
Outline: (§1)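 Custom Agilent 4×180K protein-binding microarrays carried double-stranded probes. Their 34-nt variable regions held direct-repeat seeds, single-nucleotide variants, half-site ablations and random human genomic background sequences. Arrays were incubated 1 h with ligand-free nuclear receptor dimers in PBS pH 7.4, 2% milk, 0.02% Triton X-100, 1 mM DTT, 0.2 mg/mL BSA and 0.4 mg/ml salmon testes DNA. Antibodies against each partner (one per run) detected binding, and scanned fluorescence was regression-normalized. Binding z-scores use random background probes as reference.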

[2] = test system: RARg:RXRa (NR concentration 270 nM, RXRa partner concentration 90 nM)
Outline: as §1

[3] = test system: RARg homodimer (NR concentration 270 nM)
Outline: as §1

[4] = test system: RXRa DBDmut IVT, anti-RXR (DBD mutation: RXRa K156A/R161A, NR concentration 90 nM)
Outline: as §1

[5] = test system: RXRa homodimer (NR concentration 180 nM)
Outline: as §1

[6] = test system: THRa:RXRa (NR concentration 90 nM, RXRa partner concentration 90 nM)
Outline: as §1

[7] = test system: THRa homodimer (NR concentration 90 nM)
Outline: as §1

[8] = test system: VDR homodimer (NR concentration 270 nM)
Outline: as §1

Sequence	PBM binding z-score [1]	PBM binding z-score [2]	PBM binding z-score [3]	PBM binding z-score [4]	PBM binding z-score [5]	PBM binding z-score [6]	PBM binding z-score [7]	PBM binding z-score [8]
AGTCAAAGTTCATCTAGGTTACGTAAGATATGCT	4.3	5.85	6.39	4.52	5.4	3.45	0.553	6.02
AATACAGGGTCATCGAAGGCCAGAGTACGCACAG	3.74	5.74	5.31	3.38	6.7	4.62	1.43	3.66
AGAACTAGGGCACGCTGAGTTGATAGCAGAGTAG	0.535	0.967	1.49	-0.125	0.504	0.309	-0.568	0.21
AGGACGAGGGCAATGAGTTGATAGCACGGGTGGC	1.44	1.21	1.88	2.22	0.924	1.08	0.181	3.41
CGTCCAAGGTCACAGGTCAGTGAAGAGATGACGG	5.03	6.75	7.51	3.42	7.67	4.36	3.28	2.75
CCTATTAGTTGACCATAAGGGCAACCAAAGCTCG	2.24	1.55	1.14	0.788	0.828	2.02	1.47	0.747
TCTTGCAGATCAATAGAGGTTAAGAAAGTGCGCT	1.01	0.797	0.305	0.292	1.37	2.42	-0.532	-0.0844
AGTCAACGTTCAGGACGAGGTAACGTAAAGCACG	-0.0275	0.297	0.412	-0.658	0.0619	2.08	1.42	-0.0352
TAGCCTAGTTCAGATCGGGCCAGTATACGCTATA	-0.206	-0.0236	0.216	0.421	-0.081	2.53	-0.553	0.117
AATACAGGGTCAATAGGCCAGAGTAGGTACGAAT	3.5	5.29	4.37	2.4	4.89	3.03	0.474	2.13
CAGCCTAGGACAGGGCCAGTATAGGAGGAACGTT	-0.1	-0.205	0.0959	-0.669	-0.283	0.127	-0.164	-0.467
ACTATTAGTTTAGACGAGGGCAACCGATAGGTTG	1.49	0.78	1.15	0.931	0.581	2.5	0.435	1.65
TCTGCTAGGTCAACGATGGTCCGCTAATCTGCTA	2.94	3.75	4.7	1.2	2.3	2.56	0.713	-0.413
CCTACTGGGCCACGAAGGGTCATTGATTCAGTGA	3.41	2.96	2.73	-0.323	2.86	3	-0.121	1.53
ATCGAAAGGTCGCCGAGGTGAGTATACACCGTTT	3.6	4.9	5.02	1.78	5.24	4.1	1.17	1.53
CCAGACAGGTGAGAACGTAACTCAGCCTCGATTA	0.118	0.404	0.33	0.242	0.378	-0.0328	0.361	0.202
GCATATAGGTAATACAAGGCGAAAGTCCGATTGT	-0.287	0.107	0.326	0.52	0.182	2.28	-0.176	-0.0927
CCAGACAGGTGAAAGGTAACTCAATCTGGTACGC	1.19	1.48	0.946	0.203	2.39	1.1	0.0708	-0.0474
TCGAGTAGGTTAGCGGCATTCAGAATGGCGTCGA	-0.725	-0.482	-0.458	-0.267	0.000996	-0.647	-0.985	-0.691

Sequence	PBM binding z-score [1]	PBM binding z-score [2]	PBM binding z-score [3]	PBM binding z-score [4]	PBM binding z-score [5]	PBM binding z-score [6]	PBM binding z-score [7]	PBM binding z-score [8]
GCGACTGGGGCAAAGAAGGTTACCATAAGGTTGG	1.92	1.19	1.02	-0.00563	0.942	2.77	0.225	0.247
CAAACTAGGTCACCGGACGGTCAAAGTCCGCATG	4.41	6.71	6.04	1.41	4.05	3.5	1.73	1.1
AGTCCAAGTTCAGGACGAGGTAACGTAAAGCACG	1.71	2.68	2.35	3.51	1.3	3.44	1.65	2.91
TCCTGTAGATCAAGCAGGTTAAGAAAGCCTGAGT	0.0843	-0.142	-0.295	0.428	0.45	0.254	-0.566	0.241
TGAATAAGGTTATAAGATCAGGGAACGTTGCAAA	0.682	1.59	1.14	0.444	1.89	1.79	0.426	0.135
AGAATGAGGTTATACGTAGATGAGGGAAGAAAGT	0.964	1.74	1.17	1.8	2.24	2.26	0.843	0.924
CAAACTAGGTCAAAGGTTAAAGTCGAGCCAACCA	3.86	7.3	5.26	2.59	8.93	4.29	1.04	1.6
TAAATGAGGTTAAAGATCAGGGAACGTGGCGTCG	1.22	2.58	1.64	1.2	4.01	3.09	0.733	1.12
GCTCGTAGATCAAGGTTAAGAAAGACTAAGCTAA	-0.0448	0.0431	-0.0396	-0.285	0.709	0.978	-0.631	-0.34
CGTACAAGGTCAGCAGGTCAGTGAAAGCGACGTG	5.11	6.42	6.72	3.07	5.36	3.93	2.42	1.68
GCATATAGGAAATACAAGGTGAAAGTCCGATTGT	0.623	0.263	0.484	0.294	0.281	1.94	0.81	-0.126
AGAATGAGGTTACCACAGATCAGGGAAACGCTTG	0.855	2	1.62	1.24	2.61	2.93	0.878	0.395
TCTTGTAGATCACCAGGTTAAGAAAGCTGGCCAA	0.501	0.343	-0.0575	1.03	1.06	1.06	0.422	0.245
ACAGACAGGCGAGTGAAGGTAACTCAGCTGGACG	-0.318	-0.0341	-0.0147	-0.699	0.296	0.0808	-0.312	-0.484
TCATATACGTAAAAGGTGAAAGTCGGTGTGGTAA	1.94	1.27	0.986	1.98	2.01	1.36	0.293	0.435
TCTAGTTGGTAAAAGGTCACACACTCGAAATGCG	5.28	6.21	5.8	2.17	6.64	4.08	2.3	2.75
ATCTCTAGGTGAAGTTCAGTGAAAGATCGATAGA	1.53	1.3	1.46	0.512	0.437	1.19	0.0183	0.509
ACAGACAGGTGATGAATGTAACTCAGGCTATCAT	-0.0762	0.375	0.506	-0.126	0.591	0.0526	-0.294	-0.0787
CAAACTAGGTCACAGAGGTCAAAGTACGTGCGTA	5.51	7.48	7.65	3.46	7.8	4.75	2.64	6.77

Sequence	PBM binding z-score [1]	PBM binding z-score [2]	PBM binding z-score [3]	PBM binding z-score [4]	PBM binding z-score [5]	PBM binding z-score [6]	PBM binding z-score [7]	PBM binding z-score [8]
ATCGAAAAGTCGTGAGGTGAGTATACAGAAAGGC	0.17	0.561	0.564	-0.691	0.466	1.68	1.14	-0.0663
TCGAGTTGGTTAGGGGCATTCAGAATGGCGTCGA	0.661	-0.158	-0.398	1.95	0.163	0.835	0.169	3.32
TATACAGGGTCAAAGACCAGAGTACGAATGTCGA	2.94	5.15	4.53	2.82	5.89	3.2	0.651	2.81
TCTTGTAGATCAACAGGAGGTTAAGATAGATCGA	0.539	1.16	0.391	0.496	1.04	0.854	-0.513	-0.27
CATCAAAGTTCAAGGTAACGTAACAGAAAGCAGC	3.8	5.15	5.74	4.51	4.38	3.04	1.39	3.49
AGAATAAGGTTATTAAGATCAGGGAATTGCGGTC	1.1	1.39	1.13	1.47	1.58	2.42	0.933	0.967
TCGAGCAGGTTAGGGGCATTCAGAATGGCGTCGA	0.54	0.286	0.148	-0.111	0.719	0.723	-0.36	0.474
GCATATAGGTAATACAAGGTGAATGTCCGATTGT	0.685	0.413	0.66	0.0909	0.689	4.18	0.928	-0.178
TTAACAAGGTGAAGGTCGTTGATCCCTCTGTAGA	1.5	1.38	1.26	0.219	1.88	2.4	0.923	0.715
ATCGACAGGTCGTGAGGTGAGTATACAGAAAGGC	1.39	2.07	1.67	0.0757	2.17	2.38	1.28	0.435
ACTAGTTGGTCAGCTGAGTTCACACACAATTCGG	2.53	1.78	2.11	2.27	1.64	3.33	1.05	6.71
ACAGACAGGTGATGAGGGTAACTCAGGCTATCAT	0.681	0.294	0.502	-0.49	0.588	2.72	0.561	-0.088
ATCTCTAGGTAAAGATATTTCAGTGAATGCAAAT	-0.275	0.202	0.289	-0.0383	0.125	0.524	0.252	-0.0481
AGTCAAAGTTCAGGACGAGGAAACGTAAAGCACG	2.85	4.29	4.75	2.81	3.17	2.42	0.288	1.64
CCGACTAGGTTATGGGGCATTCAGGCAACGGTGA	1.03	0.358	0.34	-0.142	0.666	0.586	0.24	0.126
TAGCCTAGGTCATTCAGGGTCCAGTATAGAAAGC	3.02	4.74	4.16	2	3.11	4.2	0.899	2.74
CAAACTAGGTCACGGAGGTCAAAGTCCGTGCGTA	5.44	7.06	7.31	3.08	7.23	4.74	3.58	5.9
CAAACTAGGTCACAGGTCAAAGTCGAGCCAACCA	4.27	5.97	5.55	2.31	6.18	3.97	2.07	2.12
